Test results published in PubChem BioAssay (EPA / NIEHS).
“And” between values parts separate entries of the source, which are not always exact repeats. Equal entries are not always repeated. More than one record can exist for a structure, and the calls need not agree. The source made the active and inactive calls. How the source made its calls: active means hit-call score of the fitted dose curve at least 0.9, where 1 is the maximum; inactive means score below 0.9.

Columns and labels:
[1] = read-out: Thrombomodulin, THBD (gene 7056); test: BSK_CASM3C_Thrombomodulin: BioMAP Diversity Plus: CASM3C Assay for Thrombomodulin Biomarker Activity (AID 2283051); settings: primary human coronary artery smooth muscle cells; actives raise or lower the signal;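 further: thrombomodulin protein level measured by ELISA 24 h after dosing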
[2] = read-out: Tissue Factor, F3 (gene 2152); test: BSK_CASM3C_TissueFactor: BioMAP Diversity Plus: CASM3C Assay for Tissue Factor Biomarker Activity (AID 2283052); settings: primary human coronary artery smooth muscle cells; actives raise or lower the signal;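 further: cell surface tissue factor protein level read by ELISA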
[3] = read-out: Interferon-gamma inducible Protein 10 (IP10), CXCL10 (gene 3627); test: BSK_hDFCGF_IP10: BioMAP Diversity Plus: hDFCGF Assay for Interferon-gamma inducible Protein 10 (IP10) Biomarker Activity (AID 2283053); settings: primary human foreskin fibroblasts; actives raise or lower the signal
How it was run: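 Chemical-treated human skin fibroblasts (primary) were sampled at 24 h for IP-10 by ELISA. Both increases and decreases relative to DMSO were scored.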

[4] = read-out: Urokinase-type plasminogen activator receptor (uPAR), PLAUR (gene 5329); test: BSK_CASM3C_uPAR: BioMAP Diversity Plus: CASM3C Assay for Urokinase-type plasminogen activator receptor (uPAR) Biomarker Activity (AID 2283054); settings: primary human coronary artery smooth muscle cells; actives raise or lower the signal;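 further: cell-surface uPAR protein level quantified by ELISA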
[5] = read-out: Vascular cell adhesion molecule 1 (VCAM1), VCAM1 (gene 7412); test: BSK_CASM3C_VCAM1: BioMAP Diversity Plus: CASM3C Assay for Vascular cell adhesion molecule 1 (VCAM1) Biomarker Activity (AID 2283055); settings: primary human coronary artery smooth muscle cells; actives raise or lower the signal;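 further: VCAM-1 protein level quantified by ELISA on the cells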
[6] = read-out: Epidermal growth factor receptor (EGFR), EGFR (gene 1956); test: BSK_hDFCGF_EGFR: BioMAP Diversity Plus: hDFCGF Assay for Epidermal growth factor receptor (EGFR) Biomarker Activity (AID 2283057); settings: primary human foreskin fibroblasts; actives raise or lower the signal
How it was run: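 Cell-based multiplexed assay in primary human foreskin fibroblasts. EGFR is read by ELISA 24 h after treatment and compared with DMSO controls.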

[7] = read-out: Interleukin-8 (IL8), CXCL8 (gene 3576); test: BSK_hDFCGF_IL8: BioMAP Diversity Plus: hDFCGF Assay for Interleukin-8 (IL8) Biomarker Activity (AID 2283058); settings: primary human foreskin fibroblasts; actives raise or lower the signal
How it was run: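 IL-8 levels from compound-treated primary human fibroblasts were read by ELISA at 24 h, with DMSO serving as baseline for bidirectional fitting.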

[8] = BSK_hDFCGF_Proliferation: Cell Proliferation Assessment in the BioMAP Diversity Plus: hDFCGF Assay (AID 2283059); settings: primary human foreskin fibroblasts;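 further: curves fitted for both rise and fall of signal versus DMSO baseline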
How it was run: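 Steps: dose primary human dermal fibroblasts (foreskin); […] fix in 10% TCA; stain with 0.1% SRB; read 560 nm; fit gain or loss of signal against DMSO.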

[9] = read-out: Macrophage colony-stimulating factor (MCSF), CSF1 (gene 1435); test: BSK_hDFCGF_MCSF: BioMAP Diversity Plus: hDFCGF Assay for Macrophage colony-stimulating factor (MCSF) Biomarker Activity (AID 2283060); settings: primary human foreskin fibroblasts; actives raise or lower the signal
How it was run: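 M-CSF levels, determined by ELISA, are taken at 24 h after dosing human skin fibroblasts. Responses in either direction are fitted with DMSO serving as the baseline.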

[10] = read-out: Collagen III, COL3A1 (gene 1281); test: BSK_hDFCGF_CollagenIII: BioMAP Diversity Plus: hDFCGF Assay for Collagen III Biomarker Activity (AID 2283056); settings: primary human foreskin fibroblasts; actives raise or lower the signal
How it was run: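 Cells: human foreskin fibroblasts, primary. Dosing followed by 24 h incubation, then ELISA for collagen III. Both increases and decreases scored relative to DMSO.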

Measured: AC50

O=C1OC[C@H](Cc2cccc(O)c2)[C@H]1Cc1cccc(O)c1
not listed: [10]
inactive: all other assays above

C[C@@H]1CCN(C(=O)[C@H](CCCN=C(N)N)NS(=O)(=O)c2cccc3c2NC[C@H](C)C3)[C@@H](C(=O)O)C1
not listed: [10]
inactive: all other assays above

Clc1cc(Cl)c(-c2c(Cl)c(Cl)cc(Cl)c2Cl)cc1Cl
active: [3] 16 µM | [10] 4.19 µM | [7] 15.8 µM | [8] 3.7 µM | [9] 8.48 µM
inactive: [1] | [2] | [4] | [5] | [6]

CS(=O)(=O)OCCCCOS(C)(=O)=O
not listed: [10]
inactive: all other assays above

C=CC(C)(O)CCC=C(C)C (centres undefined)
not listed: [10]
inactive: all other assays above

CC(=O)c1c(C)c([N+](=O)[O-])c(C(C)(C)C)c([N+](=O)[O-])c1C
not listed: [10]
inactive: all other assays above

CC(=O)Nc1ccc(C(=O)CCl)cc1
active: [2] 3.97 µM | [3] 9.56 µM | [4] 5.2 µM | [5] 4.84 µM | [7] 9.4 µM | [8] 3.18 µM | [9] 8.76 µM
inactive: [1] | [6]

CCN(CC)C(=O)N(CC)CC
inactive: all assays above

COc1ccc(CCN2CCC(Nc3nc4ccccc4n3Cc3ccc(F)cc3)CC2)cc1
active: [8] 5.42 µM | [9] 7.49 µM
not listed: [10]
inactive: all other assays above

CCOC(=O)C(C#N)=C(c1ccccc1)c1ccccc1
active: [1] 13.7 µM | [10] 29.7 µM and 21.9 µM | [8] 29.5 µM | [9] 23.3 µM
inactive: [1] | [2] | [3] | [4] | [5] | [6] | [7] | [8] | [9]

CC(CN=Cc1ccccc1O)N=Cc1ccccc1O (centres undefined)
inactive: all assays above

C=C(C)C(=O)OCCOCCOCCOC(=O)C(=C)C
active: [9] 0.0819 µM
not listed: [10]
inactive: all other assays above

CC1(C)CCC[C@]2(C)[C@H]3CCO[C@]3(C)CC[C@@H]12
active: [2] 1.65 µM | [3] 36.5 µM and 37.9 µM | [4] 34 µM and 31.4 µM | [5] 34.1 µM and 33.7 µM | [6] 32 µM and 33 µM | [7] 37.9 µM and 35.9 µM | [8] 12.1 µM and 30.5 µM | [9] 36.6 µM and 30.8 µM
inactive: [1] | [2]

Cc1cc(CCC(=O)OCCOCCOCCOC(=O)CCc2cc(C)c(O)c(C(C)(C)C)c2)cc(C(C)(C)C)c1O
active: [8] 22.8 µM
not listed: [10]
inactive: all other assays above

CN(c1nccc(=O)[nH]1)C1CCN(c2nc3ccccc3n2Cc2ccc(F)cc2)CC1
not listed: [10]
inactive: all other assays above

IC(I)I
active: [4] 0.584 µM
not listed: [10]
inactive: all other assays above

c1ccc(Oc2ccccc2)cc1
not listed: [10]
inactive: all other assays above

O=C1OC2(c3ccccc31)c1ccc(O)c(Br)c1Oc1c2ccc(O)c1Br
active: [3] 20 µM | [8] 20 µM | [9] 20 µM
not listed: [10]
inactive: all other assays above

CSCCC=O
inactive: all assays above

CC(C)(C)CC(C)(C)c1ccc(OCCOCC[N+](C)(C)Cc2ccccc2)cc1
active: [1] 6.62 µM | [2] 5 µM | [3] 8.05 µM | [4] 7.34 µM | [5] 8.31 µM | [7] 5 µM | [8] 0.496 µM | [9] 6.64 µM
inactive: [6]

CN(C)C(=O)Nc1ccc(Oc2ccc(Cl)cc2)cc1
not listed: [10]
inactive: all other assays above

CCCCCCC(CO)CCCC (centres undefined)
active: [3] 30.6 µM and 32.5 µM | [5] 2.22 µM | [10] 29.6 µM and 31.9 µM | [7] 37.9 µM and 37.8 µM | [8] 35.1 µM and 31.4 µM | [9] 33.8 µM and 30.2 µM
inactive: [1] | [2] | [4] | [5] | [6]
